Drawing on PubChem BioAssay AID686971 (National Center for Advancing Translational Sciences (NCATS), 2013), this text covers Potency for 100 compounds.

In all, about 360,000 compounds went through this assay and about 7,500 (2.1%) were called active. A call without a number means that no potency is given here. Not shown: some 8% with an inconclusive outcome. The sample holds actives, similar compounds and a random draw of the others, so the mix is not that of the screen. The call rests on the fitted dose curve; in most records, active means well fitted cell-killing curve with a large enough effect; inconclusive means small, poorly fitted or top-dose-only effect, or effect the other way, or another doubt; inactive means no such curve, though single readings can be large or run the other way.
Potency means the concentration at half of the fitted maximal effect.

This experiment is described as follows: qHTS for induction of synthetic lethality in tumor cells producing 2HG: qHTS for the HT-1080-IDH1KD cell line. The settings on record: HT-1080 IDH1 knockdown viability, ATP luminescence, 48 h; series mostly up to 46.1 µM. The gist of the method:
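Knockdown cells (IDH1KD HT-1080) received compounds 2 h after plating at 750 cells/well and were kept 48 h at 37 °C in 5% FBS RPMI. A CellTiter-Glo luminescence read gave % activity for curve fitting.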
On the technique in general: Quantitative high-throughput screening tests each substance at several concentrations.
Take `COc1ccc(-c2nc3ccccc3c(=O)n2CCc2ccc(O)cc2)cc1`: the Potency entry was “inactive”.

On to `Cc1c(/C=N\NC(=O)c2cc3ccccc3o2)c2ccccc2n1C`, for which the Potency is 18.4 µM (active).

Turning to `Cc1ccccc1NC(=O)Cc1nc(COC(=O)C(C)(C)Oc2ccc(Cl)cc2)cs1`, the Potency result is “inactive”.

Take `CC(OC(=O)c1ccc2ccccc2n1)C(=O)c1ccccc1` (stereo not given): the Potency entry is “inactive”.

On to `O=C(Nc1ccc2c(c1)CCC2)c1cccc(S(=O)(=O)N2CCN(c3ccc(F)cc3)CC2)c1`, for which the Potency entry was “inactive”.

Turning to `Oc1ccccc1-c1cc(-c2ccc(Cl)cc2)n[nH]1`, the Potency is 16.4 µM (active).

On to `CC(=O)c1cccc(-c2cnc3c(NC=O)cc(-c4cccc(C(=O)N(C)C)c4)cn23)c1`, for which the Potency result is “inactive”.

For `CCOc1cccc(-n2nnnc2-c2ccc(OC)cc2)c1`, the Potency is 4.61 µM (active).

As to `Nc1ncnc2c1ncn2[C@@H]1O[C@H](C(=O)N2CCSC2)[C@@H](O)[C@H]1O`, the Potency entry was “inactive”.

As for `CCCS(=O)(=O)NC(=O)C1(C)CCCN(C(=O)c2cccs2)C1` (stereo not given), the Potency entry was “inactive”.

With `Cc1ccc(F)c(S(=O)(=O)NC(=O)C2(C)CCN2C(=O)c2ccco2)c1` (stereo not given), the Potency result was “inactive”.

For `CC1(C(=O)NCc2ccc3c(c2)OCO3)CCN1C(=O)Cc1cccs1` (stereo not given), the Potency result was “inactive”.

As to `CC(C)Oc1cc(F)ccc1-c1cc(C(=O)Nc2ccc(F)cc2)[nH]n1`, the Potency entry was “inactive”.

Regarding `C=CCNc1nc(N)c([N+](=O)[O-])c(NC2CCCCC2)n1`, the Potency result is “inactive”.

On to `C[C@H]1NS(=O)(=O)c2cc(Cl)ccc2O[C@@H]1c1ccccc1`, for which the Potency result is “inactive”.

On to `Cc1ccc(C(=O)Nc2c(-c3ccccc3)[nH][nH]c2=O)cc1`, for which the Potency result is “inactive”.

As to `O=C(COC(=O)c1ccc([N+](=O)[O-])cc1Cl)NC(=O)c1ccccc1`, the Potency entry was “inactive”.

In the case of `CC1(C)CN(CCc2ccccc2)C(=O)[C@H]1CC(=O)Nc1ccc(Br)cc1`, the Potency result was “inactive”.

With `COc1ccc(CNC(=O)C2CC(c3ccc(C(F)(F)F)cc3)=NO2)cc1` (stereo not given), the Potency result was “inactive”.

With `CCOC(=O)c1ccc(-c2ccc(C(=O)Nc3cccnc3)o2)cc1`, the Potency result was “inactive”.

In the case of `CC1(c2ccccc2)NC(=O)N(CC(=O)Nc2cc(Cl)ccc2N2CCOCC2)C1=O` (stereo not given), the Potency entry was “inactive”.

Regarding `C[C@@H]1CN([C@@H](C)CO)C(=O)CCCn2nncc2CO[C@@H]1CN(C)S(=O)(=O)c1ccc(-c2ccccc2)cc1`, the Potency entry was “inactive”.

Consider `Cc1ccc(CCC(=O)Nc2ncc(Cc3cc(Cl)ccc3Cl)s2)o1`, for which the Potency was 1.16 µM (active).

As for `C=CCC[C@H](CCCCC)OC(=O)/C=C/[C@H](O)[C@@H](O)C[C@@H](O)CC=C`, the Potency entry is “inactive”.

On to `O=C(/C=C/c1ccc(Cl)c([N+](=O)[O-])c1)c1ccc(O)cc1`, for which the Potency is 11.6 µM (active).

As to `CCN(CC)C(=O)C(C)N1c2cccc3cccc(c23)S1(=O)=O` (stereo not given), the Potency entry was “inactive”.

`CC(C)NC(=O)N1Cc2cc(C(=O)NCC(F)(F)F)nc(-c3cccc(-c4cc5ccccc5o4)c3)c2[C@@H]1CCO`: the Potency result was “inactive”.

For the compound `COc1cccc(/C=N/NC(=O)c2[nH]nc3c2CCc2ccccc2-3)c1O`, the Potency was 3.66 µM (active).

For the compound `Clc1cccc(-c2nc(NCC3CCCO3)c3ccccc3n2)c1` (stereo not given), the Potency result is “inactive”.

Consider `CCN(CC)CCCSc1nc2ccccc2s1`, for which the Potency entry was “inactive”.

As to `Cc1ccsc1C(=O)OCC(=O)c1cc(C)n(CC2CCCO2)c1C` (stereo not given), the Potency entry was “inactive”.

On to `Cc1ccc(-c2cc(=O)c3ccc(F)cc3[nH]2)cc1`, for which the Potency entry was “inactive”.

With `O=C(Nc1ccc(Cl)cc1)Nc1nnc(/C=C/c2ccccc2)s1`, the Potency result was “inactive”.

In the case of `CCC(C)C(CO)NC(=O)/C=C/[C@H]1O[C@@H](n2cnc3c(NC(=O)c4ccccc4)ncnc32)[C@H](O)[C@@H]1O` (stereo not given in full), the Potency result was “inactive”.

Regarding `COc1ccc(/C=C2\SC(=S)N(CCC(=O)N3CCOCC3)C2=O)cc1OC`, the Potency entry was “inactive”.

Consider `CCN1CCN(c2ccc([N+](=O)[O-])cc2C(=O)c2ccc(Cl)cc2)CC1`, for which the Potency is 23.1 µM (active).

`O=C(O)C(=Cc1ccc([N+](=O)[O-])cc1)CCc1ccccc1`: the Potency result is “inactive”.

For `CN(c1ccccc1)S(=O)(=O)c1ccc(C(=O)NCc2cccnc2)cc1`, the Potency result is “inactive”.

For the compound `Nc1nonc1-c1nc2ccccc2n1Cc1ccc(F)cc1`, the Potency entry was “inactive”.

In the case of `COc1ccc(/C=N/NC(=O)C2CC2)c(OC)c1OC`, the Potency entry is “inactive”.

Regarding `Cc1cccc(CN2CCN(C3CN(Cc4ccccc4)S(=O)(=O)C3)CC2)c1` (stereo not given), the Potency result was “inactive”.

As to `O=C(N/N=C/c1cccc(O)c1)c1cc2c(ccc3ccccc32)o1`, the Potency entry is “inactive”.

On to `COc1ccc(C(=O)OCC(=O)Nc2cc(C)on2)cc1F`, for which the Potency result was “inactive”.

Regarding `COC(=O)c1ccc2c(c1)S(=O)(=O)NC2C` (stereo not given), the Potency entry was “inactive”.

As to `Cc1cc(-c2ccc(C)c(S(=O)(=O)NCCCN(Cc3ccccc3)C(C)C)c2)on1`, the Potency result is “inactive”.

Regarding `Cc1ccc(-c2nc3ccc(Br)cn3c2Cc2ccccc2C(F)(F)F)cc1`, the Potency result is “inactive”.

Turning to `Cn1c(CCN2CCN(c3ccccn3)CC2)nc2cc(NS(=O)(=O)c3ccc(F)cc3)ccc21`, the Potency entry is “inactive”.

Regarding `COc1cc(/C=N/NC(=O)Nc2ccccc2)ccc1OCCOc1ccccc1C`, the Potency is 7.08 µM (active).

In the case of `CCCCCNC(=O)C1C(=O)Nc2ccccc2C(=O)N1C(C)(C)C` (stereo not given), the Potency entry was “inactive”.

Take `C/C(=N\NC(=O)Cc1ccc(Cl)cc1)c1ccccn1`: the Potency is 2.51 µM (active).

Consider `C[C@@H]1CN([C@@H](C)CO)C(=O)CCCn2nncc2CO[C@H]1CN(C)Cc1ccc(C(F)(F)F)cc1`, for which the Potency result is “inactive”.

Consider `Cc1cc2nc(-c3ccco3)c(Cc3cccc(F)c3)n2c(C)c1Br`, for which the Potency is 20.6 µM (active).

On to `CC1(C(=O)Nc2ccc3c(c2)OCCO3)CSCC(=O)N1CCOc1ccccc1` (stereo not given), for which the Potency entry was “inactive”.

Turning to `O=C(NCc1ccco1)c1cccc(-c2ccc3nncn3c2)c1`, the Potency entry is “inactive”.

Turning to `CC[C@]1(O)C[C@@H]2CN(CCc3c([nH]c4ccccc34)[C@@](C(=O)OC)(c3cc4c(cc3OC)N(C)[C@H]3[C@@](O)(C(=O)OC)[C@H](OC(C)=O)[C@]5(CC)C=CCN6CC[C@]43[C@@H]65)C2)C1`, the Potency was 0.0366 µM (active).

`CC(=O)NC1=NN(C(C)=O)C(C)(CCS(=O)(=O)c2ccc(Cl)c(Cl)c2)S1` (stereo not given): the Potency entry was “inactive”.

As to `C[C@@H]1CN([C@@H](C)CO)S(=O)(=O)c2ccc(-c3ccc(C(=O)N(C)C)cc3)cc2O[C@@H]1CN(C)Cc1ccccc1C(=O)O`, the Potency entry was “inactive”.

For the compound `CN1CCN(C(=O)c2ccc(NC(=O)c3ccc(Br)o3)cc2)CC1`, the Potency result is “inactive”.

On to `CCc1ccc([C@@H]2CC(=O)[C@@H]3CN(S(=O)(=O)c4ccc(C)cc4)[C@H](c4ccc(Cl)cc4)C[C@@H]3N2S(=O)(=O)c2ccc(C)cc2)cc1`, for which the Potency result is “inactive”.

On to `CN(Cc1ccc(C(F)(F)F)cc1)C(=O)[C@H]1O[C@@H](n2cnc3c(N)ncnc32)[C@H](O)[C@@H]1O`, for which the Potency entry is “inactive”.

In the case of `COCC(C)OC(=O)c1c(N)n(CCCN2CCOCC2)c2nc3ccccc3nc12` (stereo not given), the Potency entry is “inactive”.

Take `CCOc1cccc(=O)c2c(C)n(CC3CCCO3)c(C)c12` (stereo not given): the Potency entry is “inactive”.

For the compound `CC(C)[C@H](NC(=O)c1ccccc1F)C(=O)Nc1cccc(S(=O)(=O)N2CCOCC2)c1`, the Potency entry is “inactive”.

Consider `CN(C)CCCOc1ccc(-c2ccc3nccn3c2)cn1`, for which the Potency entry is “inactive”.

In the case of `COc1cc(OC)c(C(=O)NCc2ccc3c(c2)OCO3)cc1OC`, the Potency entry is “inactive”.

For the compound `CCCc1ccc(C(O)c2ncc(-c3cccc(OC)c3)[nH]2)cc1` (stereo not given), the Potency entry was “inactive”.

With `CN(Cc1ccccc1)C(=O)[C@@H]1CCCN1C(=O)[C@@H]1CCCN1C(=O)c1c(F)cccc1F`, the Potency entry is “inactive”.

In the case of `Cc1nc(N2CCOCC2)c2c(C)c(C(=O)Nc3ccc(C(F)(F)F)cc3)sc2n1`, the Potency was 20.6 µM (active).

As to `c1ccc(C(c2ccccc2)N2CCN(Cc3nnnn3C3CCCCC3)CC2)cc1`, the Potency entry is “inactive”.

Consider `O=C(NC(Nc1nc2ccc([N+](=O)[O-])cc2s1)(C(F)(F)F)C(F)(F)F)c1ccccc1`, for which the Potency was 5.17 µM (active).

In the case of `CSc1ccc(CN2CCC2(C)C(=O)Nc2ccc(C)c(O)c2)cc1` (stereo not given), the Potency result was “inactive”.

Consider `Cc1ccc(C)c(NC(=O)CCC(=O)NNC(=O)c2cccs2)c1`, for which the Potency entry is “inactive”.

Take `Nc1nc(NCC2CCCO2)nc(Nc2ccccc2F)c1[N+](=O)[O-]` (stereo not given): the Potency result is “inactive”.

In the case of `O=C(N/N=C/c1ccccc1O)C1CCCC1`, the Potency was 23.1 µM (active).

For the compound `O=NN(CCCl)C(=O)NCCc1cccc[n+]1[O-]`, the Potency entry is “inactive”.

As to `CCNC(=O)C1(C)CCCN(Cc2noc(-c3ccccc3OC)n2)C1` (stereo not given), the Potency entry was “inactive”.

On to `COc1cc(C(O)c2nc(-c3cnn(C)c3)cs2)ccc1F` (stereo not given), for which the Potency result is “inactive”.

On to `CCOc1ncccc1C(=O)Nc1ccc2c(c1)OCCO2`, for which the Potency entry was “inactive”.

`O=C(CNC(=O)N1CC(=O)Nc2ccccc21)Nc1ccc(Br)cc1F`: the Potency result is “inactive”.

With `O=C(NCCN1CCOCC1)c1ccc2c(c1)N(Cc1cccc(Cl)c1)C(=O)c1ccccc1S2(=O)=O`, the Potency entry was “inactive”.

Take `CCOC(=O)C1CCCN(C(=O)c2cc(-c3cccs3)oc2C)CC1` (stereo not given): the Potency entry is “inactive”.

In the case of `COc1ccc(S(=O)(=O)NC(=O)C2(C)CCN2C(=O)COc2ccc(Cl)cc2)cc1` (stereo not given), the Potency entry is “inactive”.

For the compound `CCOC(=O)C1(C)CCCN(C(=O)c2ccc(F)c(Cl)c2)C1` (stereo not given), the Potency entry was “inactive”.

Consider `COc1ccc(-c2cc3c(c4c2ccn4C)C2CCC3C2)cn1` (stereo not given), for which the Potency result is “inactive”.

As for `Fc1cccc(Cc2c(-c3ccc(Cl)cc3)nc3ccc(Cl)cn23)c1`, the Potency entry is “inactive”.

As to `CC(=O)c1ccc(-c2cnc3c(NC=O)cc(-c4cccc(NS(C)(=O)=O)c4)cn23)cc1`, the Potency is 8.2 µM (active).

Consider `CCC(C)N(C(=O)CSc1nnnn1-c1ccccc1OC)C1CCS(=O)(=O)C1` (stereo not given), for which the Potency entry was “inactive”.

For the compound `CCOc1ccc(CCN2C(=O)C(=O)N([C@@H](Cc3ccc(O)cc3)CN3CCC[C@H]3CN3C(=O)C(=O)NC[C@@H]3CC(C)C)C[C@@H]2Cc2ccccc2)cc1`, the Potency result is “inactive”.

As for `COc1cccc(CNc2nc(NCc3cccs3)nc3ccsc23)c1`, the Potency is 23.1 µM (active).

For the compound `CCOC(=O)N1CCN(C(=O)C[C@@H]2C[C@@]3(C(=O)OC)CCCCC=C3N(CCC3=CCCCC3)C2=O)CC1`, the Potency result was “inactive”.

Turning to `CNC(=O)C[C@H]1C(=O)N(Cc2ccccc2)C[C@@H]1CSC`, the Potency result was “inactive”.

As for `CCCC(O)(CCC)C(=O)NN(C(=O)CCl)c1cccc(C)c1`, the Potency is 5.17 µM (active).

Consider `CC(C)n1c(-c2cccs2)nc2ccccc21`, for which the Potency entry was “inactive”.

In the case of `O=C(NCc1ccc(F)cc1)c1cc(C2CCCCN2C(=O)c2cccs2)on1` (stereo not given), the Potency entry was “inactive”.

Turning to `Cc1cc(C(=O)N2CCCC2(C)C(=O)O)c(C)o1` (stereo not given), the Potency entry is “inactive”.

With `Nc1[nH]c(C(=O)c2ccccc2)c(-c2ccc(Br)cc2)c1C(=O)NC1CC1`, the Potency entry was “inactive”.

As for `Cc1ccc(Cc2c(-c3ccc(C)cc3)nc3c4ccccc4ccn23)cc1`, the Potency entry is “inactive”.

Consider `COC(=O)C1=C(Nc2ccc(C)cc2)C=C(C)C(C(=O)OC)C1c1ccc(F)cc1` (stereo not given), for which the Potency is 11.2 µM (active).

Take `Cc1cccc(C(=O)OCC(=O)Nc2sccc2C(N)=O)c1C`: the Potency entry was “inactive”.

With `O=C1COc2ccc(S(=O)(=O)Nc3ccc(OC(F)(F)F)cc3)cc2N1`, the Potency entry is “inactive”.
